Results: PubChem BioAssay AID540276 (National Center for Advancing Translational Sciences (NCATS), 2011)
Screen size: about 300,000 compounds; about 5,400 (1.8%) were called active. Entries that show only a call come without a potency. Not shown: some 28% with an inconclusive outcome. The sample holds actives, similar compounds and a random draw of the others, so the mix is not that of the screen. The call rests on the fitted dose curve; tested in HEK293 cells.

Assay: qHTS for inhibitors of binding or entry into cells for Marburg Virus
Conditions: Marburg virus pseudotyped entry inhibition, cell reporter; series mostly up to 37.8 µM
Potency means the concentration at half of the fitted maximal effect.

SMILES | Potency
Cc1ccc(C)c(C(C)NC(=O)C2CCCO2)c1 (stereo not drawn) | inactive
CC(C)CC1(C)NC(=O)N(CC(=O)Nc2ccc3c(c2)OCCO3)C1=O (stereo not drawn) | inactive
COc1cc2c(cc1OC)CN(CC(=O)Nc1ccc(F)cc1)CC2 | inactive
COc1ccc(C2(c3ccc(OC)cc3)NC(=O)N(CC(=O)Nc3cc(C)on3)C2=O)cc1 | inactive
Cc1ccc(C(=O)N/C(=C\c2cn(C)c3ccccc23)C(=O)N2CCN(C)CC2)cc1 | inactive
Cc1ccc2c(c1)N(C(=O)CCC(=O)NCc1ccccc1F)CC(C)O2 (stereo not drawn) | inactive
Cc1cc(Br)ccc1NC(=O)CN(C)C(=O)CN1C(=O)NC2(CCCC2)C1=O | inactive
COc1ccc(Nc2cc(C)nc(-n3nc(C)cc3C)n2)cc1 | 1.3 µM (active)
Oc1ccc2ccccc2c1N=Nc1nccs1 | 3.55 µM (active)
O=C(CC(=O)Nc1ccc(Cl)c(Cl)c1)N/N=C/c1ccc(O)cc1 | inactive
Cc1oc2ccc(O)c(CN3CCOCC3)c2c1C(=O)Nc1cccc(Cl)c1C | inactive
COc1ccc(S(=O)(=O)N2CCN(CC(=O)N3c4ccccc4CC3C)CC2)cc1OC (stereo not drawn) | inactive
Cc1ccc(CNC(=O)c2c(-c3ccccc3)noc2C)cc1 | inactive
Cc1ccc(-c2csc(NC(=O)Cc3cccs3)n2)cc1C | inactive
Cc1cccc(C(=O)OC(C)C(=O)NC2CCCc3ccccc32)c1O (stereo not drawn) | inactive
CC(C)CCNC(=O)c1ccc2c(Cl)c3c(nc2c1)CCC3 | 10 µM (active)
C=CCOc1cccc(CNCc2cccnc2)c1 | inactive
CN(Cc1ccccc1Cl)C(=O)C1CCC(=O)N(CCc2cccc(F)c2)C1 (stereo not drawn) | inactive
CCCCc1nc2cc(C(=O)N3CCCCC3CCO)ccc2o1 (stereo not drawn) | inactive
Cc1cccc(N(C)C(=O)c2cc3c(=O)[nH]c4ccc(C)cc4c3s2)c1 | 3.55 µM (active)
COCCOC(=O)C1=C(C)OC(N)=C(C#N)[C@H]1c1ccco1 | inactive
COc1ccc(Cl)cc1NS(=O)(=O)c1cccc(C(=O)NC2CCC(O)CC2)c1 (stereo not drawn) | inactive
COc1ccc(CC(=O)Nc2nc(-c3ccc(F)c(F)c3)cs2)cc1OC | 10 µM (active)
CC(=O)OC[C@H]1O[C@H](C/C=N/OC[C@@H](O)COCc2ccco2)C=C[C@@H]1OC(C)=O | inactive
CC(C)c1ccc(/C=C/C(=O)NCCCN2CCOCC2)cc1 | inactive
COc1ccccc1CNC(=O)CSc1nc(=O)n(Cc2ccncc2)c2c1CCC2 | inactive
O=C(CSc1nc2[nH]ncc2c(=O)n1-c1ccccc1)N1CCCc2ccccc21 | inactive
COc1ccccc1N(CC(=O)Nc1c(C)n(C)n(-c2ccccc2)c1=O)S(=O)(=O)c1ccccc1 | inactive
